Compound activity as filed in PubChem.
Rows were chosen to be rich in hits. Some 21% of all compounds tested hit in one or more screens of this group.
Pf growth 96h = Primary qHTS for delayed death inhibitors of the malarial parasite plastid, 96 hour incubation; P. falciparum luciferase reporter growth, 96 h; Potency, µM (top dose mostly 28.7 µM), without a hit: at the highest dose activity change, negative = inhibition, most hits filed as inhibitors; 6.9% of 320,000 active; AID 504834, 2011; further: potency means the concentration at half of the fitted maximal effect; on the % scale 0 is the no-effect control and ±100 the full control effect
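Two-generation exposure (96 h) targets delayed-death phenotype. Reporter parasites carrying integrated firefly luciferase, in red cells at 2% hematocrit and 0.05% parasitemia final, kept at 37 C, 5% CO2; luminescence loss indicates inhibition.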
Shiga inhibitor = A qHTS for Small Molecule Inhibitors of Shiga Toxin; 9.2% of 290,000 active; Vero cells, Shiga toxin protein synthesis inhibition reporter; AID 2315, 2010; inhibition, % at 38.7 µM; in the data active means inhibition mostly above about 28%, no sharp cut-off; inactive means mostly below about 43%; further: 0% is about no effect
Pf growth 48h = Primary qHTS for delayed death inhibitors of the malarial parasite plastid, 48 hour incubation; P. falciparum luciferase growth in erythrocytes, 48 h; Potency, µM (series often up to 28.7 µM), inactives show at the top dose activity change, negative = inhibition, hits mostly inhibitors; 5.9% of 310,000 active; further: potency means the concentration at half of the fitted maximal effect; on the % scale 0 is the no-effect control and ±100 the full control effect
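First compound was added to culture medium, then infected red cells at 0.1% parasitemia and 2% hematocrit (final). After incubation at 37 C under 5% CO2, luciferase detection reagent was dispensed and light output recorded.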
Cycloheximide cs = Cycloheximide Counterscreen for Small Molecule Inhibitors of Shiga Toxin | cell reporter, cycloheximide protein synthesis inhibition counterscreen | max response, % | 12% of 300,000 active | AID 2314, 2010; in the data active means max response mostly above about 13%, no sharp cut-off; inactive means mostly below about 14%; further: read at 38.3 µM for the half of the compounds with a filed dose; 0% is about no effect
* = called active by the depositor; u = inconclusive; x = no result shown; + = active, no number; [ ] = remark or other dose. Unless noted, the call rests on the fitted dose curve; in most records, active means well fitted inhibition curve with a large enough effect; inconclusive means small, poorly fitted or top-dose-only effect, or another doubt; inactive means no such curve, though single readings can be large or run the other way.

SMILES	Pf growth 96h	Shiga inhibitor	Pf growth 48h	Cycloheximide cs
COc1ccc(CCn2cnc(=O)c(C#N)c2C)cc1OC	16%	2	8%	7
CCOC(=O)c1ccc(S(=O)(=O)N2CCN(C(=O)c3cc4ccccc4o3)CC2)cc1	u	x	9.3µM*	x
Cc1ccc(-n2ncc3c(NCCCN4CCOCC4)ncnc32)c(C)c1	-19%	-3	x	-7
Cc1ccc(CNc2nc3ccccc3s2)s1	u	-31	184%	-3
CCOC(=O)c1sc(=S)n(-c2ccccc2Cl)c1SC	2.6µM*	53	13µM*	16
Cc1ccc(S(=O)(=O)N(CC2CO2)c2cc(Cl)ccc2Cl)cc1 (stereo not given)	26%	-2	0%	-1
O=C(NCC1CCCO1)c1csc(Nc2cccc3ccccc23)n1 (stereo not given)	-3%	77*	u	41*
COc1ccc2cc(C(=O)N3CCN(Cc4ccc5c(c4)OCO5)CC3)[nH]c2c1	13µM*	-1	10%	5
COc1ccc(Cl)cc1S(=O)(=O)N(C)CC(=O)N1CCCC1	5.9µM*	-7	5%	-2
O=C(Cn1nnc2ccccc21)c1ccccc1	7%	-4	40%	20*
C=CCN(C(=O)CCC(=O)Nc1cc(C)on1)C(C(=O)NC1CCCC1)c1ccc(C)cc1 (stereo not given)	10%	-6	-51%	6
CCOc1ccc(N=NC2C(=O)N(C(N)=S)N=C2C)cc1 (stereo not given)	-7%	x	u	28*
CCn1c(SCC(=O)N2CCOCC2)nc2c(c1=O)SC(C)C2 (stereo not given)	2.1µM*	-4	-20%	-1
CCn1ncc([N+](=O)[O-])c1C(=O)N1CCc2ccccc2C1	23%	4	9%	-2
Cc1cc(/C=C(\C#N)C(=O)NCc2ccco2)c(C)n1-c1ccc(C(=O)O)cc1	u	-3	7%	-2
CCN[C@H]1CN(CCCOC)S(=O)(=O)c2sc(S(N)(=O)=O)cc21	48%	x	-30%	x
Cc1ccc(S(=O)(=O)NCC2(c3ccccc3)CCOCC2)cc1	35%	-20	-1%	3
COc1ccc(Nc2ncnc3c2cnn3-c2cccc(C)c2)cc1OC	11%	27	20%	-2
COc1ccc2c(CCNC(=O)c3ccco3)c[nH]c2c1	9%	63*	39%	49*
O=C(O)c1cn(CCOc2ccccc2Cl)c2ccccc12	114%	50*	246%	38*
O=c1c2ccccc2nc2n1C(CBr)CN2 (stereo not given)	u	-10	5%	-2
C#Cc1ccc([C@@H]2C=C(C(=O)NCc3nc4ccccc4[nH]3)O[C@H](OCC)[C@H]2CCCO)cc1	u	-2	u	-1
C(=N\NC(=Nc1ccccc1)c1ccccn1)/c1ccccn1	28%	28	u	14*
Cc1ccc(OCC(=O)c2c[nH]c3ccccc23)c([N+](=O)[O-])n1	-14%	81*	u	51*
CCN1CCN(c2ncnc3sc(C)c(-c4ccccc4)c23)CC1	-18%	-12	-12%	-1
SMILES	Pf growth 96h	Shiga inhibitor	Pf growth 48h	Cycloheximide cs
O=C1c2ccccc2CC1Sc1nnc(-c2ccccn2)o1 (stereo not given)	13µM*	75*	u	17*
COc1cccc(/C=N/NC(=O)c2[nH]c(C)c(C(=O)N/N=C/c3cccc(OC)c3)c2C)c1	u	73*	43%	14
COc1cc(Cn2ccnc2)c(OC)cc1Cn1ccnc1	u	-27	9.3µM*	-4
COc1ccc2c(CCNC(N)=S)c[nH]c2c1	5%	3	129%	10
CC(CCc1ccco1)NC(=O)CSc1cc(=O)n(C)c2ccccc12 (stereo not given)	4.1µM*	-8	50%	-3
Cc1cc(C)cc(NS(=O)(=O)c2ccc(NC(=O)C3CCCCC3C(=O)O)cc2)c1 (stereo not given)	27%	-7	2%	12
CCNC(=S)NC1CC2CCCC(C1)N2Cc1ccco1 (stereo not given)	u	15	17%	-1
COc1cc(-c2nnc(COC(=O)c3cc(C)nc4ccc(C)cc34)o2)cc(OC)c1OC	15µM*	-11	x	12
O=S(=O)(c1ccc(F)c(F)c1)N1CCN(c2ccccn2)CC1	u	-5	3%	-4
O=S(=O)(c1cc(F)ccc1F)N1CCN(C2CCCCC2)CC1	16%	-5	7%	-3
CCOc1ccccc1NC(=O)C1(S(=O)(=O)c2ccc(Cl)cc2)CC1	-21%	13	u	1
O=C(Nc1ccc(NC(=O)c2ccc([N+](=O)[O-])o2)cc1Cl)c1ccco1	19%	-4	12µM*	-2
Cc1cc2nc3c(=O)n(C4CCCCC4)c(=O)[nH]c3nc2cc1N	u	25	-6%	15
NC(=O)c1cc(S(=O)(=O)Nc2ccccc2)cs1	27%	-4	7%	-2
N#Cc1ccccc1S(=O)(=O)N1CCN(CC(O)CN2CCOCC2)CC1 (stereo not given)	-30%	x	-9%	x
CC1(C)COCN1S(=O)(=O)c1ccc(C(=O)Nc2nnc(-c3ccc(Cl)s3)o2)cc1	-17%	-8	4.1µM*	0
Cc1ccccc1C(=O)c1cccn1CC(=O)NCCC1=CCCCC1	7%	40	14%	25*
COC(=O)Cc1csc(NCc2ccccc2)n1	1%	1	4%	-3
Cc1cccn2cc(CCNS(=O)(=O)c3ccc([N+](=O)[O-])cc3)nc12	-21%	-17	25%	-3
COc1ccccc1CNS(=O)(=O)c1cc(-c2cc(C)no2)ccc1C(C)C	-12%	-6	u	11
CCc1cc(=O)oc2cc(C)cc(OCC(=O)N3CCC(C(=O)NC(C)C)(c4ccccc4)CC3)c12	10µM*	-8	10µM*	1
Cc1ccc(NCC(=O)N2CCN(S(=O)(=O)c3ccccc3)CC2)cc1F	u	x	-28%	x
COC(=O)c1cc(Nc2cc(C)c3c(O)cccc3n2)cc(C(=O)OC)c1	u	57	9.3µM*	16*
Cc1c(C(c2ccccc2Br)c2c(C)n(C)n(-c3ccccc3)c2=O)c(=O)n(-c2ccccc2)n1C	u	-6	-19%	-1
O=C(O)CC(C(=O)O)c1ccc(OCCCCOc2ccc(C(CC(=O)O)C(=O)O)cc2)cc1 (stereo not given)	-27%	-8	4%	-3
COc1ccccc1CN1CCC(CNS(=O)(=O)c2cc(-c3cc(C)no3)ccc2C)CC1	-37%	-1	4.7µM*	1
O=C(Nc1ccccc1F)c1ccc(CN2CCc3ccccc3C2)cc1	-3%	27	5%	20*
Cn1c(C(=O)NCC2CCCO2)cc2c(=O)[nH]c3ccccc3c21 (stereo not given)	u	9	4%	5
